Our source for the outcome and AC50 values is PubChem BioAssay (EPA / NIEHS).

Read-out in assay [1]: Intercellular Adhesion Molecule 1 (ICAM1), ICAM1 (gene 3383)
The assay is described as follows: BSK_BE3C_ICAM1: BioMAP Diversity Plus: BE3C Assay for Intercellular Adhesion Molecule 1 (ICAM1) Biomarker Activity (AID 2284278).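 Note: cell-surface ICAM-1 protein level quantified by ELISA.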 The note with it: primary human bronchial epithelial cells. The method in brief:
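Measured by ELISA: ICAM-1 expressed by primary human bronchial epithelial cells 24 h after compound treatment, with upward-direction fitting versus DMSO vehicle.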

Read-out in assay [2]: Interleukin-8 (IL8), CXCL8 (gene 3576)
Nature of the assay: BSK_BE3C_IL8: BioMAP Diversity Plus: BE3C Assay for Interleukin-8 (IL8) Biomarker Activity (AID 2284280). As to conditions: primary human bronchial epithelial cells. The procedure, abridged: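 Primary human bronchial epithelial cells (BE3C system) exposed 24 h; IL-8 measured by ELISA and fitted in positive direction versus DMSO. Overt cytotoxicity assessed by SRB total-protein staining in parallel cultures.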

Read-out in a further assay: KRT18 (gene 3875)
The assay is described as follows: BSK_BE3C_Keratin818: BioMAP Diversity Plus: BE3C Assay for Keratin 818 Biomarker Activity (AID 2284282). As to conditions: primary human bronchial epithelial cells. The procedure, abridged:
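BE3C: human bronchial epithelial primary cells, 24 h exposure, Keratin 8/18 ELISA; DMSO = negative control/baseline; cytotoxicity by parallel SRB stain (0.1% SRB after 10% TCA fixation, 560 nm).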

Read-out in assay [3]: Matrix Metallopeptidase 9 (MMP9), MMP9 (gene 4318)
Nature of the assay: BSK_BE3C_MMP9: BioMAP Diversity Plus: BE3C Assay for Matrix Metallopeptidase 9 (MMP9) Biomarker Activity (AID 2284283). As to conditions: primary human bronchial epithelial cells. The procedure, abridged: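 Human primary bronchial epithelial cells exposed 24 h to compound. MMP9 quantified by ELISA. SRB total-protein staining of parallel cultures assesses cytotoxicity. Positive-direction fit relative to DMSO.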

Read-out in assay [4]: Plasminogen activator inhibitor-1 (PAI1), SERPINE1 (gene 5054)
Nature of the assay: BSK_CASM3C_PAI1: BioMAP Diversity Plus: CASM3C Assay for Plasminogen activator inhibitor-1 (PAI1) Biomarker Activity (AID 2284284).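 Note: PAI-1 protein level measured by ELISA 24 h after dosing.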 The note with it: primary human coronary artery smooth muscle cells.

Read-out in assay [5]: Monocyte Chemoattractant Protein-1 (MCP1), CCL2 (gene 6347)
The assay is described as follows: BSK_hDFCGF_MCP1: BioMAP Diversity Plus: hDFCGF Assay for Monocyte Chemoattractant Protein-1 (MCP1) Biomarker Activity (AID 2284285). As to conditions: primary human foreskin fibroblasts. The method in brief: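 Human foreskin fibroblasts (hDFCGF system) were exposed to compound and secreted MCP-1 was measured by ELISA after 24 hours. Activity was fitted relative to DMSO. Cytotoxicity was checked by SRB total-protein staining in parallel cultures.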

Read-out in assay [6]: Intercellular Adhesion Molecule 1 (ICAM1), ICAM1 (gene 3383)
The assay is described as follows: BSK_hDFCGF_ICAM1: BioMAP Diversity Plus: hDFCGF Assay for Intercellular Adhesion Molecule 1 (ICAM1) Biomarker Activity (AID 2284287). The note with it: primary human foreskin fibroblasts. The procedure, abridged: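 Primary human foreskin fibroblasts (hDFCGF system) dosed with chemical; ICAM-1 quantified by ELISA at 24 h relative to DMSO. Parallel SRB total-protein staining to assess overt cytotoxicity.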

Read-out in assay [7]: TIMP metallopeptidase inhibitor 2 (TIMP2), TIMP2 (gene 7077)
The assay is described as follows: BSK_hDFCGF_TIMP2: BioMAP Diversity Plus: hDFCGF Assay for TIMP metallopeptidase inhibitor 2 (TIMP2) Biomarker Activity (AID 2284289). The note with it: primary human foreskin fibroblasts. The procedure, abridged: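 Primary human foreskin fibroblasts in the hDFCGF system, dosed for 24 h; TIMP-2 level measured by ELISA, fitted in the positive direction against DMSO; cytotoxicity checked in parallel by sulforhodamine B total protein staining.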

Assay [8] is described as follows: IUF_NPC2c_oligodendrocyte_migration_120hr: Leibniz Research Institute for Environmental Medicine (IUF) 120-hour Neural Progenitor Cell Migration Assay for Oligodendrocyte Migration (NPC2c) (AID 2284297).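 Note: O4-positive oligodendrocyte migration distance divided by radial glia migration distance.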 The method in brief:
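Human fetal neural progenitor spheres (0.3 mm) are plated on poly-D-lysine/laminin in N2 differentiation medium and exposed for 120 h, with half-medium renewal at day 3. Oligodendrocyte (O4+) migration distance comes from ICC imaging, normalised to radial glia migration.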

Read-out in assay [9]: urokinase Plasminogen Activator (uPA), PLAU (gene 5328)
The assay is described as follows: BSK_BF4T_uPA: BioMAP Diversity Plus: BF4T Assay for urokinase Plasminogen Activator (uPA) Biomarker Activity (AID 2284275). As to conditions: primary human bronchial epithelial cells with fibroblasts. The method in brief:
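Co-culture of human bronchial epithelial cells and dermal fibroblasts; uPA quantified by ELISA 24 hours after dosing, fitted relative to DMSO. Parallel SRB total-protein staining assessed overt cytotoxicity.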

Read-out in assay [10]: Matrix Metallopeptidase 9 (MMP9), MMP9 (gene 4318)
The assay is described as follows: BSK_BF4T_MMP9: BioMAP Diversity Plus: BF4T Assay for Matrix Metallopeptidase 9 (MMP9) Biomarker Activity (AID 2284276). The note with it: primary human bronchial epithelial cells with fibroblasts. The procedure, abridged:
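Co-culture of human bronchial epithelial cells and dermal fibroblasts dosed for 24 h; MMP-9 quantified by ELISA and fitted upward versus DMSO. Cytotoxicity monitored in parallel cultures by SRB total-protein staining at the biomarker time point.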

Read-out in assay [11]: Interleukin-8 (IL8), CXCL8 (gene 3576)
Nature of the assay: BSK_IMphg_IL8: BioMAP Diversity Plus: IMphg Assay for Interleukin-8 (IL8) Biomarker Activity (AID 2284277). As to conditions: primary human endothelial cells with macrophages. The procedure, abridged:
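Co-culture of human venular endothelial cells and macrophages exposed to chemicals for 24 h; IL-8 quantified by ELISA and compared against the DMSO baseline, with SRB total-protein staining in parallel cultures for cytotoxicity.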

Read-out in assay [12]: Vascular cell adhesion molecule 1 (VCAM1), VCAM1 (gene 7412)
Nature of the assay: BSK_IMphg_VCAM1: BioMAP Diversity Plus: IMphg Assay for Vascular cell adhesion molecule 1 (VCAM1) Biomarker Activity (AID 2284286). The note with it: primary human endothelial cells with macrophages. The procedure, abridged:
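Human venular endothelial cells co-cultured with macrophages; VCAM-1 quantified by ELISA 24 h after dosing, fitted in the positive direction against DMSO. Cytotoxicity was checked in parallel cultures by SRB total-protein staining (0.1% SRB after 10% TCA fixation, 560 nm).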

Read-out in a further assay: CD40, CD40 (gene 958)
Nature of the assay: BSK_IMphg_CD40: BioMAP Diversity Plus: IMphg Assay for CD40 Biomarker Activity (AID 2284288). As to conditions: primary human endothelial cells with macrophages. The procedure, abridged: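 Venular endothelial cells co-cultured with macrophages (human primary), CD40 measured by ELISA 24 h after dosing. Positive-direction fit vs DMSO baseline; cytotoxicity tracked by SRB total-protein staining in parallel cultures.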

Read-out in assay [13]: Interleukin-1 alpha (IL1a), IL1A (gene 3552)
The assay is described as follows: BSK_IMphg_IL1a: BioMAP Diversity Plus: IMphg Assay for Interleukin-1 alpha (IL1a) Biomarker Activity (AID 2284290). As to conditions: primary human endothelial cells with macrophages. The method in brief:
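Human venular endothelial cells co-cultured with macrophages, IMphg system. IL-1α is measured by ELISA 24 h after dosing and fitted in the positive direction against DMSO. Cytotoxicity is assessed by SRB staining of parallel cultures.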

Read-out in assay [14]: E-selectin (Homo sapiens) (UniProt P16581)
The assay is described as follows: BSK_IMphg_ESelectin: BioMAP Diversity Plus: IMphg Assay for Eselectin Biomarker Activity (AID 2284291). The note with it: primary human endothelial cells with macrophages. The procedure, abridged:
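Human venular endothelial cell–macrophage co-culture, E-selectin measured by ELISA 24 h after chemical dosing. Signal fitted in the positive direction against DMSO as negative control and baseline.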

Assay [15] is described as follows: BSK_IMphg_SRB: Viability Assessment in the BioMAP Diversity Plus: IMphg Assay (AID 2284292).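 Note: measured one day after compound addition.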 As to conditions: primary human endothelial cells with macrophages. The method in brief:
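Human venular endothelial cells with macrophages, 24 h after chemical dosing; total protein by 0.1% SRB staining after 10% TCA fixation, read at 560 nm. Positive-direction fitting versus DMSO baseline.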

Read-out in assay [16]: Macrophage colony-stimulating factor (MCSF), CSF1 (gene 1435)
Nature of the assay: BSK_IMphg_MCSF: BioMAP Diversity Plus: IMphg Assay for Macrophage colony-stimulating factor (MCSF) Biomarker Activity (AID 2284293). The note with it: primary human endothelial cells with macrophages. The procedure, abridged: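 Co-culture of human venular endothelial cells and macrophages, 24 hours of chemical exposure. M-CSF quantified by ELISA, with parallel SRB total-protein staining for cytotoxicity; activity fitted relative to DMSO.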

Read-out in assay [17]: Interleukin-10 (IL10), IL10 (gene 3586)
Nature of the assay: BSK_IMphg_IL10: BioMAP Diversity Plus: IMphg Assay for Interleukin-10 (IL10) Biomarker Activity (AID 2284294). The note with it: primary human endothelial cells with macrophages. The method in brief: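 Human venular endothelial cells cocultured with macrophages, dosed 24 h; IL-10 measured by ELISA, activity relative to DMSO. Cytotoxicity assessed in parallel cultures by sulforhodamine B total-protein staining.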

Assay [18] can be described thus: BSK_IMphg_SRB.Mphg: Macrophage Viability Assessment in the BioMAP Diversity Plus: IMphg Assay (AID 2284295). The note with it: primary human endothelial cells with macrophages. The method in brief: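 Venular endothelial cells co-cultured with macrophages, read 24 h after dosing. Total protein measured by 0.1% SRB staining after 10% TCA fixation, absorbance at 560 nm. Fitted in positive direction against DMSO baseline.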

“And” between values parts separate entries of the source, which are not always exact repeats. Equal entries are not always repeated. Some compounds were tested as several samples or in several runs, with calls that do not always agree. The source made the active and inactive calls. Rule for the calls: active = hit-call score of the fitted dose curve at least 0.9, where 1 is the maximum; inactive = score below 0.9.

Chain of E-selectin (Homo sapiens) (P16581 whole entry, looked up): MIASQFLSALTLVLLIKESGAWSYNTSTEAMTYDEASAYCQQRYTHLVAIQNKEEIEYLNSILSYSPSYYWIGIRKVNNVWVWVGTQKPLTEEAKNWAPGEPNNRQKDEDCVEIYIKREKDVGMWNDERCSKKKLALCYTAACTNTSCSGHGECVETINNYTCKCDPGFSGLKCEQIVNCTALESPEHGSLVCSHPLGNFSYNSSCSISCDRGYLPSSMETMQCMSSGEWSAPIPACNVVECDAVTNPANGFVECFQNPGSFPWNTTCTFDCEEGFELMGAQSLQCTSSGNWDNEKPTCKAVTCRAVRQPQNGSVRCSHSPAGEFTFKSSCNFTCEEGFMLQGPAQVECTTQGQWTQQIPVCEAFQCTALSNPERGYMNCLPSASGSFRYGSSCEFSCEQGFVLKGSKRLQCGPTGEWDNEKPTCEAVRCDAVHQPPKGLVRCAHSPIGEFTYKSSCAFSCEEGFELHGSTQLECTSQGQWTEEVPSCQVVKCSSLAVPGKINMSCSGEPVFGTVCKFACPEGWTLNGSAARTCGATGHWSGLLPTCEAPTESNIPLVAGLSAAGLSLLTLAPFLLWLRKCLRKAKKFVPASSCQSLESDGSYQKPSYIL

In the case of `CC(C)(CO)CO`, the result (in assay [1]; in assay [2]; with KRT18 (gene 3875); in [3]; in assay [4]; in [5]) was inactive. For the same compound, the outcome in [6] and in [7] was inactive.
With `CCCCC(CC)COC(=O)COc1ccc(Cl)cc1C` (stereo unspecified), the compound was called inactive in [8].
Same read-out and setting: the value for `CC(C)Cc1ccc(C(C)C(=O)O)cc1` (stereo unspecified) was “inactive”.
For `O=S(=O)(O)C(F)(F)C(F)(F)OC(F)(F)C(F)(F)F`, the result (in assay [9]; in [10]; in assay [11]; in assay [1]; in [2]; with KRT18 (gene 3875)) was inactive. The outcome was “inactive” in [3]; “inactive” in assay [4]; “inactive” in [5]; “inactive” in assay [12]; “inactive” in assay [6]; “inactive” with CD40, CD40 (gene 958). Further, the result in assay [7], in assay [13], in [14], in [15], in assay [16] and in [18] was inactive. The AC50 in assay [11] is 41.7 µM (active); in [17], 47.8 µM (active) and 44.1 µM (active).
`c1ccc(OCCOc2ccccc2)cc1`: the result (in assay [1]; in assay [2]; in the assay with KRT18 (gene 3875); in assay [3]; in assay [4]; in assay [5]) was inactive. Further, the outcome in [6] and in assay [7] was inactive. Moreover, in [7], the AC50 is 3.6 µM (active).
Take `C=C(F)C(=O)OC(C(F)(F)F)C(F)(F)F`: the result (in assay [9]; in [10]; in assay [11]; in assay [1]; in [2]; in the assay with KRT18 (gene 3875)) was inactive. The outcome was “inactive” in assay [3]; “inactive” in assay [4]; “inactive” in assay [5]; “inactive” in assay [12]; “inactive” in assay [6]; “inactive” with CD40, CD40 (gene 958). Moreover, the result in assay [7], in assay [13], in [14], in [15], in assay [16] and in assay [17] was inactive. Besides, the outcome in assay [18] was inactive. The AC50 in the assay with CD40, CD40 (gene 958) was 5.95 µM (active).
Turning to `CCCCN(CCO)CCO`, the outcome (in [1]; in assay [2]; in the assay with KRT18 (gene 3875); in [3]; in assay [4]; in [5]) was inactive. In addition, the outcome in assay [6] and in assay [7] was inactive. In assay [7], the AC50 was 4.34 µM (active).
As for `c1ccc2scnc2c1`, the outcome in [8] was inactive.
Take `OCC(F)(OC(F)(F)C(F)(OC(F)(F)C(F)(F)C(F)(F)F)C(F)(F)F)C(F)(F)F` (stereo unspecified): the outcome (in [9]; in assay [10]; in [11]; in assay [1]; in [2]; in the assay with KRT18 (gene 3875)) was inactive. Besides, the outcome in assay [3] was “inactive”; in assay [4], “inactive”; in [12] it was “inactive”; with CD40, CD40 (gene 958) it was “inactive”; in [13] it was “inactive”; in assay [15] it was “inactive”. The result in assay [16], in assay [17] and in assay [18] was inactive. In addition, the AC50 was 4.79 µM (active) and 2.83 µM (active) in [5]; 5.06 µM (active) and 2.52 µM (active) in assay [6]; 2.07 µM (active) and 198 nM (active) in assay [7]; 5.64 µM (active) and 3.5 µM (active) in assay [14]; 6.17 µM (active) in [15]; 3.33 µM (active) in assay [17]. Moreover, the AC50 in assay [18] is 4.31 µM (active).

What is called AC50 is the concentration at which the activity in the assay is half-maximal.
